Experimental findings from PubChem BioAssay (NCI) are described below.

Experiment [1] in a line: NCI Yeast Anticancer Drug Screen. Data for the rad50 strain (AID 155).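 Further: 0% = growth of vehicle-only cultures of the same strain.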 Conditions: S. cerevisiae rad50 strain growth inhibition; at 50.0 µM; stronger effect = higher value. A digest of the protocol:
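Genetically altered yeast (DNA repair pathway); compound treatment; growth inhibition vs vehicle ctrl.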

Experiment [2] in a line: NCI Yeast Anticancer Drug Screen. Data for the mec2-1 strain (AID 157). Conditions: S. cerevisiae mec2-1 strain, at 50.0 µM, stronger effect = higher value. In a few lines:
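Strain: mec2-1 (DNA repair/cell cycle alteration). Compound exposure, then growth measured; inhibition expressed relative to vehicle.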

Experiment [3] can be described thus: NCI Yeast Anticancer Drug Screen. Data for the sgs1 mgt1 strain (AID 161).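 Further: 0% = growth of cultures given vehicle only.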 Conditions: S. cerevisiae sgs1 mgt1 strain, at 50.0 µM, stronger effect = higher value. In a few lines: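 Read-out: growth inhibition vs vehicle controls. Cells: mutant yeast strain deficient in DNA damage repair.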
Experiment [4] in a line: NCI Yeast Anticancer Drug Screen. Data for the cln2 rad14 strain (AID 165).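 Further: 0% = growth equal to vehicle treated cultures.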 Conditions: S. cerevisiae cln2 rad14 strain, at 50.0 µM, stronger effect = higher value. In a few lines:
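Compounds are applied to the cln2 rad14 yeast strain, and growth is then compared with that of vehicle-treated cultures to give inhibition.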

Experiment [5] in a line: NCI Yeast Anticancer Drug Screen. Data for the bub3 strain (AID 167). Conditions: S. cerevisiae bub3 mutant strain, at 50.0 µM, stronger effect = higher value. A digest of the protocol: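 Yeast carrying a defined mutation is treated with each compound, and growth is compared with that of vehicle-exposed cells to give inhibition.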
Experiment [6] in a line: NCI Yeast Anticancer Drug Screen. Data for the mlh1 rad18 strain (AID 175). Conditions: S. cerevisiae mlh1 rad18 strain growth inhibition; at 50.0 µM; stronger effect = higher value. A digest of the protocol: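 Read-out is yeast growth inhibition, calculated against vehicle-only controls. The compound was applied to a strain engineered with DNA damage repair alterations.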

Each structure is given as a SMILES string. Compounds without any hit were thinned out: in the full panel of roughly 79,000, 15% have a hit. Unmarked numbers belong to inactive results. Active and inactive are the calls of the source. No stated cut-off is given here; in the data, active means growth inhibition above about 70%; inactive means the rest. Where a SMILES comes first, the peptide text is derived from it. [ ]: non-standard residue; d: D form. The star is where a group is joined. ξ: configuration not given here. ξF = NC(Cc1ccccc1)C(=O)O; Cbz = O=C(OCc1ccccc1)*

Regarding `CCN(CCOC(=O)Nc1cccc(C(C)=O)c1)c1ccccc1`, the growth inhibition is 91.2% (active) in experiment [1]; 96.5% (active) in experiment [2]; 97.5% (active) in experiment [3]; 76.2% (active) in experiment [4]; 92.1% (active) in experiment [5]; 88.2% (active) in experiment [6].

For `CCCCCCc1cc(C(=O)N/N=C/c2ccccc2O)c2ccccc2n1`, the growth inhibition was -35.2% in experiment [1]; -8.1% in experiment [2]; 16% in experiment [3]; -13.2% in experiment [4]; 67.6% in experiment [5]; -2.95% in experiment [6].

For `S=C(CC(=S)N1CCOCC1)N1CCOCC1`, the growth inhibition in experiment [1] was -15.1%; in experiment [2] it was -1.5%; in experiment [3], -10.5%; in experiment [4], -14.7%; in experiment [5], -11.7%; in experiment [6] it was -1.75%.

As for `O=C1c2ccccc2C(=O)N1c1ccc(C(F)(F)F)cc1[N+](=O)[O-]`, the growth inhibition in experiment [1] was -1.25%; in experiment [2] it was 16.2%; in experiment [3], 19.7%; in experiment [4], -15.8%; in experiment [5], 14.5%; in experiment [6], 7.2%.

Consider `CCN(CC)Cc1cc(N=Nc2cccc3ccccc23)c2ccccc2c1O`, for which the growth inhibition in experiment [1] is 31.6%; in experiment [2] it was 11.4%; in experiment [3], 30.1%; in experiment [4], 24.9%; in experiment [5] it was -3.15%; in experiment [6] it was 35.7%.

On to `CCCCCCCCC(=O)c1c(OC)oc(/C=N/NC(N)=S)cc1=O`, for which the growth inhibition in experiment [1] was 83.5% (active); in experiment [2], 77.1% (active); in experiment [3], 79% (active); in experiment [4], 9.55%; in experiment [5] it was 86.2% (active); in experiment [6] it was 71.8% (active).

Consider `CCOC(=O)c1c(N)n(-c2ccccc2)c(=S)n(-c2ccccc2)c1=O`, for which the growth inhibition in experiment [1] was -17%; in experiment [2], -24.4%; in experiment [3] it was -32.5%; in experiment [4], 14.6%; in experiment [5] it was -40.2%; in experiment [6], -41.4%.

For the compound `COc1ccc(C(C)S(=O)(=O)c2ccccc2)cc1OC` (stereo not given), the growth inhibition in experiment [1] is 6.2%; in experiment [2], 8.8%; in experiment [3], -2.9%; in experiment [4], -5.9%; in experiment [5] it was 6.1%; in experiment [6], 5.5%.

Take `CCOP(=O)(OCC)/C(C#N)=C/c1ccc2ccccc2c1`: the growth inhibition in experiment [1] is -7.5%; in experiment [2], -5.05%; in experiment [3], -16.8%; in experiment [4] it was -16.3%; in experiment [5], 5%; in experiment [6] it was -13.6%.

Turning to `CCOC(=O)N1CCN(CCO)CC1`, the growth inhibition in experiment [1] is -19.9%; in experiment [2] it was 2.65%; in experiment [3], 2.35%; in experiment [4], -34%; in experiment [5], 3.05%; in experiment [6], -8.25%.

Consider `CCCCCCCCCCCCCCCCCCCCCCCCCCCCCCS(=O)(=O)Cl`, for which the growth inhibition was 14.7% in experiment [1]; 28.1% in experiment [2]; 16.9% in experiment [3]; 18.8% in experiment [4]; 33.9% in experiment [5]; -18.9% in experiment [6].

For `CCOC(=O)CNC(=O)C(Cc1ccccc1)NC(=O)OCc1ccccc1` (stereo not given) (Cbz-[ξF]-Gly-OEt), the growth inhibition in experiment [1] was -16.2%; in experiment [2], -19.1%; in experiment [3], 4.55%; in experiment [4] it was -4.75%; in experiment [5], -3.6%; in experiment [6], -9%.

Take `CC(=O)c1cc(C(C)(C)C)ccc1O`: the growth inhibition in experiment [1] was 17.8%; in experiment [2] it was 4.8%; in experiment [3], 7.8%; in experiment [4], 9.65%; in experiment [5], 26.1%; in experiment [6] it was 12.8%.

In the case of `CC1=C(c2ccccc2)OS(=O)(=O)CC1N(C)C` (stereo not given), the growth inhibition is -2.6% in experiment [1]; -16.4% in experiment [2]; -1.65% in experiment [3]; -6.95% in experiment [4]; -7.4% in experiment [5]; -2.35% in experiment [6].

As for `Cc1[nH]n(C2=NCCN2)c(=O)c1Cc1ccccc1`, the growth inhibition is 4.6% in experiment [1]; -6.95% in experiment [2]; -24.2% in experiment [3]; -26.3% in experiment [4]; -10.6% in experiment [5]; -61.6% in experiment [6].

Turning to `C/C=C/C1OCC(C)(C)CO1`, the growth inhibition in experiment [1] is -0.8%; in experiment [2], 22.9%; in experiment [3] it was -12.9%; in experiment [4], -46.8%; in experiment [5], -24.7%; in experiment [6], -1.5%.

For `O=C(O)CSc1n[nH]c(-c2ccco2)n1`, the growth inhibition in experiment [1] is -4.05%; in experiment [2], 4.25%; in experiment [3], 3%; in experiment [4] it was 14.1%; in experiment [5], 11.1%; in experiment [6], 7.7%.

Take `CCCC(=O)n1[nH]c(=O)n(C(C)(C)C)c1=O`: the growth inhibition in experiment [1] is 2.3%; in experiment [2] it was -7.65%; in experiment [3] it was 14.8%; in experiment [4], 6.4%; in experiment [5] it was 7.5%; in experiment [6] it was -22.8%.

For the compound `CC(C)(C)c1cc(C(c2ccc3c(c2)OCO3)N2CCOCC2)c(O)c(C(C)(C)C)c1` (stereo not given), the growth inhibition in experiment [1] was 12.3%; in experiment [2], -12.3%; in experiment [3] it was -2.05%; in experiment [4] it was 14.8%; in experiment [5], 13.1%; in experiment [6], 16.9%.

As to `Cc1ccc(S(=O)(=O)Oc2cccc(C)c2)cc1`, the growth inhibition was 1.1% in experiment [1]; 17.1% in experiment [2]; 23% in experiment [3]; -69% in experiment [4]; 14.7% in experiment [5]; 33.7% in experiment [6].
